# IMPase inh: qHTS Assay for Identifying the Cell-Membrane Permeable IMPase Inhibitors. Inositol monophosphatase 1 (Rattus norvegicus), P97697. CHO-M1 cells, IP1 accumulation, HTRF TR-FRET ratio. inhibition (IP1 accumulation), % at 46.1 µM. 120,000 tested, under 10 active; active = well fitted curve in the direction sought with a large enough effect in the signal ratio, not every such curve was filed as active; inconclusive = small, poorly fitted or top-dose-only effect, or a change in a side signal; inactive = no such curve, though single readings can be large or run the other way; the % refers to the signal ratio;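 also: cells stimulated with carbachol in lithium chloride buffer; plate controls were DMSO basal wells for no effect and reference inhibitor wells for full effect; higher means more IMPase inhibition seen as more IP1 and lower FRET ratio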
# Target sequence (P97697 whole entry, looked up): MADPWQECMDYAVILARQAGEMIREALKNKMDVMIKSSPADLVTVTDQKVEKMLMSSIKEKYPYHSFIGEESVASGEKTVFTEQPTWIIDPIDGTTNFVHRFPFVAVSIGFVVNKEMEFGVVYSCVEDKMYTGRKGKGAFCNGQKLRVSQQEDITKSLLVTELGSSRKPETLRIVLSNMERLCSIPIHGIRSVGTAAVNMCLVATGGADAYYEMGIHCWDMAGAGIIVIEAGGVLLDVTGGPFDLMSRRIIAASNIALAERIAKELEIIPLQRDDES
#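 Seeded CHO-M1 cells were dosed with compound at up to 46 uM, stimulated with carbachol for 30 min, then lysed in IP-One detection reagents. Higher IP1 lowers the TR-FRET signal.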
# ALOX12 inhib: qHTS Assay for Inhibitors of 12-hLO (12-human lipoxygenase). Potency, µM (highest dose often 57.1 µM), for inactives: top-dose activity change, negative = inhibition, most hits filed as inhibitors. Polyunsaturated fatty acid lipoxygenase ALOX12 (Homo sapiens), P18054. 150,000 compounds, 0.12% hits. purified 12-hLO, xylenol orange hydroperoxide absorbance; also: potency is read from the fitted curve at half-maximal effect; nearly all actives have a fitted effect of over 55% in size
#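 Hydroperoxide output read as Fe(III)-xylenol orange absorbance, 573-to-405 nm ratio, after 30 min reaction with 40 uM arachidonic acid. Enzyme: 150 nM purified human 12hLO, 15 min compound preincubation; 25 mM Hepes pH 7.0, room temperature.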
# IMPase Li inh: qHTS Assay for Identifying the Cell-Membrane Permeable IMPase Inhibitors: Potentiation with Lithium | CHO-M1 cells, IP1 TR-FRET (IP-One), carbachol + lithium | Potency, µM (titrated, usually from 59.4 µM), without a hit: at the top dose activity, negative = IMPase inhibition, actives largely listed as inhibitors | 210,000 compounds, 0.35% hits;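 also: IP1 builds up when IMPase is blocked and the TR-FRET signal falls; potency is read from the fitted curve at half-maximal effect; plate controls were basal vehicle for no effect and high inhibitor control for full effect; nearly all actives have a fitted effect of over 50% in size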
#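 CHO-M1, 2000 cells/well, 16–30 h culture; cpd + low Li+, 30 min 37C; lysis with d2-IP1/Eu-anti-IP1 Ab, 10 min RT; TR-FRET 665/620 ratio and 620 channel; AC50 via Hill.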
# HPGD block: qHTS Assay for Inhibitors of HPGD (15-Hydroxyprostaglandin Dehydrogenase); 150,000 compounds, 4.3% hits; AID 894, 2007; Potency, µM, for inactives: at the top dose activity change, negative = inhibition, actives largely listed as inhibitors; purified HPGD, NADH fluorescence kinetic, PGE2 substrate; 15-hydroxyprostaglandin dehydrogenase [NAD(+)] (Homo sapiens), P15428; active = well fitted inhibition curve with a large enough effect, not every such curve was filed as active; inconclusive = small, poorly fitted or top-dose-only effect, or another doubt; inactive = no such curve, though single readings can be large or run the other way; also: potency is read from the fitted curve at half-maximal effect
# Target sequence (P15428 whole entry, looked up): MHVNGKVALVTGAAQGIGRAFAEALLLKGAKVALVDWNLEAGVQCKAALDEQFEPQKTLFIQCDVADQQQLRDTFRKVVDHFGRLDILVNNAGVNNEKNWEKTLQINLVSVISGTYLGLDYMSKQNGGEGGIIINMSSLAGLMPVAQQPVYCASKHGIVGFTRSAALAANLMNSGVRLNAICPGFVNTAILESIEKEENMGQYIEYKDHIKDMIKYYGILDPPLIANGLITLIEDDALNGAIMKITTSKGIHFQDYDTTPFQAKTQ
#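 20 nM HPGD preincubated 15 min at room temperature with compound in 50 mM Tris-HCl pH 8, 0.01% Tween 20. Started with 1 mM NAD+ and 30 uM prostaglandin E2; NADH fluorescence (360/450 nm) read 5 times over 30-s intervals, last minus first.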
# ALDH1A1 inh: qHTS Assay for Inhibitors of Aldehyde Dehydrogenase 1 (ALDH1A1); Aldehyde dehydrogenase 1A1 (Homo sapiens), P00352; Purified ALDH1A1, NADH fluorescence, propionaldehyde substrate; Potency, µM (top dose mostly 75.3 µM), inactives show at the top dose activity, negative = inhibition, hits mostly inhibitors; 220,000 compounds, 7.3% hits; AID 1030, 2008; active = well fitted inhibition curve with a large enough effect, not every such curve was filed as active; inconclusive = small, poorly fitted or top-dose-only effect, or another doubt; inactive = no such curve, though single readings can be large or run the other way;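 also: potency is read from the fitted curve at half-maximal effect; plate controls were no enzyme wells and a reference inhibitor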
# PNC assembly inh: High Content Assay for Compounds that inhibit the Assembly of the Perinucleolar Compartment; PC3M PTB-GFP, PNC prevalence imaging, 16 h; hits give low values; activity change (PNC), negative = inhibition, % at 10 µM; 140,000 compounds, 3.1% hits; AID 2417, 2010;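 active = readout at or below -70, meaning at least 70% loss of cells showing the perinucleolar compartment, a nuclear body marking cancer cells; inconclusive = readout between -30 and a set limit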;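 also: plate controls were DMSO wells for no effect and camptothecin positive control wells for full effect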
#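 PC3M cells stably expressing PTB-GFP, 750–1000 cells/well, treated 16 h at 37 °C with compound (23 nl of library stock), in duplicate. After paraformaldehyde fixation and Hoechst stain, imaged at 20x; PNC prevalence scored by image analysis.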
# Starred values were filed as active, the others as inactive; ? = inconclusive; . = no result shown; [ ] = dose if it differs, or a comment. Compounds with a hit are over-represented: about 11% of the library has one in this group of screens. Unless noted, calls follow the shape of the dose curve; as a rule, active = well fitted curve in the direction sought with a large enough effect; inconclusive = small, poorly fitted or top-dose-only effect, or another doubt; inactive = no such curve, though single readings can be large; an effect the other way counts as inactive or inconclusive. Unless noted, % is scaled to controls: 0 for no effect and ±100 for the full control effect.
SMILES,IMPase inh,ALOX12 inhib,IMPase Li inh,HPGD block,ALDH1A1 inh,PNC assembly inh
CC(=O)NC(C(=O)O)C(C)(C)SN=O (stereo not given),.,.,15.0%,-5.8%,1.1%,.
Nc1nc(-c2ccc3ccccc3c2)cc(-c2cc(-c3ccc4ccccc4c3)nc(N)n2)n1,.,-3.7%[11.4 µM],4.8%,-3.3%,7.2%[13.5 µM],.
Cc1cc(Cl)c(S(=O)(=O)N2CCN(c3ccc(F)cc3)CC2)cc1OCC(=O)NC1CCCCC1,10.8,0.6%,10.9%[38.3 µM],-19.3%,-3.9%,?
O=C(c1cnccn1)N1CCC2(CCCN(Cc3ccncc3)C2)CC1,.,2.0%,21.7%,-6.7%,-2.8%,.
COc1cc(/C=C(\C#N)C(=O)NCC2CCCO2)c([N+](=O)[O-])cc1OC (stereo not given),4.5,-21.6%,2.9%[38.3 µM],28.2µM*,?,-1.2
COc1ccc(S(=O)(=O)Nc2ccccc2OC)cc1C,-3.3,-1.5%,15.9%[38.3 µM],-5.6%,0.0%,?
CCOC(=O)c1ccc(N2C(=O)CC(N(Cc3ccc4c(c3)OCO4)C(=O)Nc3ccccc3)C2=O)cc1 (stereo not given),7.9,-3.3%,30.2%[38.3 µM],-9.2%,12.6µM*,-5.2
Cc1cccc(N(Cc2ccccc2)C(=O)CCl)c1,.,.,11.3%,.,0.282µM*,.
COc1ccc(N(C(=O)C2CCCCC2)S(=O)(=O)c2cccc3cccnc23)cc1,.,.,18.7%,.,?,.
O=c1c2cnn(-c3ccccc3)c2nnn1/N=C/c1cccnc1,-5.7,-4.5%,-3.9%[38.3 µM],-7.3%,0.398µM*,23.3
COc1ccc(N2CCN(Cc3nc4c(c(=O)n(C)c(=O)n4C)n3CCc3ccccc3)CC2)cc1,-3.5,0.9%,-2.5%,-11.1%,?,-24.9
Cc1ccc(C)c(N(C)C(=O)CCNC(=O)Cn2cnc3ccccc3c2=O)c1,-21.5,.,.,.,.,.
Cc1cc(O)ccc1NC(=O)CCN1C(=O)c2ccc([N+](=O)[O-])cc2C1=O,.,-1.0%,5.2%,-14.3%,11.2µM*,-97.9*
CCOC(=O)C1=C(C)NC(C)=C(C(=O)OCC)C1c1ccc(C)o1,.,.,.,.,7.0%,.
COc1ccc(C(=O)N2CCC3(CCN(Cc4ccc(C#N)cc4)CC3)CC2)cc1,.,4.9%,6.9%,-2.4%,-7.5%,.
CCN(c1cccc(C(F)(F)F)c1)S(=O)(=O)c1ccc2c(c1)CCN2C(C)=O,-2.0,1.1%,23.5%[38.3 µM],-0.8%,8.7%,-98.5*
COc1ccc(N=C(C)C2=C(O)CSC2=O)cc1,2.6,7.8%,-10.1%[38.3 µM],-14.6%,?,18.5
O=C1c2ccc(O)c(O)c2C(=O)c2c(O)ccc(O)c21,.,-35.6%,141.3%,11.2µM*,?,.
O=C(NC(=S)Nc1ccc(S(=O)(=O)N2CCCC2)cc1)C1CCC1,.,0.9%,13.2%,2.8%,?,4.1
C=CC(C1=CC(=O)C(OC)=CC1=O)c1ccc(OC)cc1 (stereo not given),.,?,12.3%,?,?,.
COc1ccc(N(C)C(=O)Cn2cc(S(=O)(=O)N3CCN(c4ccccc4F)CC3)c3ccccc3c2=O)c(OC)c1,10.0,.,.,.,.,.
S=C(NCc1ccccc1Cl)Nc1ccccc1Cl,.,.,1.7%,.,?,.
COc1cc(NS(=O)(=O)c2ccc(NC(=O)c3ccc(OC)c(Br)c3)cc2)nc(OC)n1,-1.1,.,.,.,.,.
CCOC(=O)CNC(=O)c1ccc(C#CC2(O)CCCCC2)cc1,.,-0.7%,1.4%,-0.6%,3.0%,-13.4
Cc1ccccc1C(=O)NC(=S)NCC(=O)c1ccccc1,-1.4,-6.2%,0.3%[38.3 µM],?,-7.0%,-27.2
SMILES,IMPase inh,ALOX12 inhib,IMPase Li inh,HPGD block,ALDH1A1 inh,PNC assembly inh
CCCOC(=O)Nc1cccc(C(C)=O)c1,-1.3,0.5%,-4.6%,10µM*,-1.5%,-100.0*
C=C1C2(C(=O)Nc3ccc(SC(F)F)cc3)CCC(C2)C1(C)C (stereo not given),-2.3,0.6%,19.4%,-1.4%,10.6%,?
CC(=O)c1cccc(S(=O)(=O)N2CCCC(c3nc(-c4ccc(C)o4)no3)C2)c1 (stereo not given),8.8,-8.3%,-3.4%[38.3 µM],-27.0%,10µM*,-11.8
COc1ccccc1CNc1ccc(N2CCCCC2)cc1,1.7,-8.4%,37.2%[38.3 µM],-18.3%,?,?
CC1=C(C(=O)OCC(C)C)C(c2ccccc2Cl)NC(=O)N1C (stereo not given),6.8,-19.1%,1.3%[38.3 µM],-17.2%,20µM*,13.2
O=c1cc(N2CCCCC2)c(-c2ccccc2)nn1Cc1ccccc1,.,.,8.0%,.,15.8µM*,.
COc1ccc(C(CNC(=O)c2ccc(S(=O)(=O)N(C)C)cc2)N(C)C)cc1 (stereo not given),.,.,11.7%,.,?,.
COc1ccc2c(c1)C(=O)[C@@H](OC(=O)NC1CCCC1)[C@H](c1ccc(OC)c(Br)c1)O2,.,.,9.9%,-6.4%,-7.5%,.
COc1cccc(C(=O)Nc2ccc(S(=O)(=O)Nc3onc(C)c3C)cc2)c1,6.8,0.8%,-10.6%[38.3 µM],35.5µM*,14.6%,19.0
CC(C)(C)OC(=O)N[C@@H](CC(=O)OCc1ccccc1)C(=O)O,.,.,-2.0%,.,6.5%,.
CCOc1cc(C(=O)Nc2ccc3c(c2)OCO3)ccc1OCCOc1ccccc1Cl,11.9,-7.3%,-1.0%[38.3 µM],-11.2%,-1.6%,-86.9*
Cn1c2c(c(=O)n(C)c1=O)CN(CCCN1CCOCC1)CN2,-4.6,0.5%,21.4%[38.3 µM],-1.1%,-0.9%,-84.1*
O=S(=O)(NCC(c1cccnc1)N1CCN(c2ccccc2)CC1)c1cccs1 (stereo not given),-5.0,-5.0%,25.7%[38.3 µM],-10.6%,2.51µM*,?
CC(=O)OC1CC2C(C)(C)C(=O)C3OC3[C@]2(C)C2CC[C@@]3(C)C(c4ccoc4)OC(=O)C4OC43[C@]12C (stereo not given in full),.,-1.7%,8.8%,0.4%,-2.6%,.
COc1ccc(NC(=O)CN2CCN(CC(=O)Nc3ccccc3F)CC2)c(OC)c1,-0.4,-5.5%,-7.3%,-15.6%,17.8µM*,-9.4
COCC(=O)Nc1cc(=O)n(C)c(=O)n1C,17.8,1.1%,17.9%[38.3 µM],-7.2%,5.5%,-83.6*
COC(=O)C1=C(N)OC2=C(C(=O)CC(C)(C)C2)C1c1cccs1 (stereo not given),-4.0,-4.4%,-1.2%[38.3 µM],22.4µM*,-10.6%,-11.6
CC(C)(C)c1ccc(S(=O)(=O)Nc2ccccn2)cc1,.,.,-0.3%,.,31.6µM*,.
COc1cc(/C=C/C(=O)OCC(=O)NC(=O)NC23CC4CC(CC(C4)C2)C3)ccc1OCC#N,.,-1.4%,3.4%,?,-5.9%,?
CCOC(=O)CCSc1cc(C)c2ccccc2n1,.,.,-6.2%,.,-0.9%,.
